# From the supplement of paper PMC8728848
# The entries come from a sample that favours the strongest signals as a whole.
# B1: Epa1-NP-mutant-Y228W (Candida glabrata), Q6VBJ0 (protein)
# chain: MILNPALFLNKCVCIYTTLILLLLTNGGYATSSNDISLASKDPTTFPLGCSPDITTPKKGLSMELYSYDFRKKGSYPCWDAAYLDPNYPRTGYKSHRLLAKVDGVTGNINFYYHATKGCTPQLGHLPASYNYPKPLTMTNFTMLLYGYFRPKVTGFHTFTISADDLLFVNFGAGNAFDCCRRDSSADHFGNYQAYAIWGSKTAKDELTVHLDAGVYYPIRLFYNNREWDGALSFTFKTESNENTVSDFSEYFFSLDDTEEGCPGLISYDSSCASVKTSKIIGIDYHTETPNENLVPITKTIYHLGIPCTGTTTTPLCGSGFYDPLANKCVTINTSSTSSVTKTTSHTTSKEVSFHSSISSQKTLIPKSIPSPYGPIKSQSIPTEMETSSEISSSEYAFSDVISTPSHSPYTKKHSSLNSSSYTSTVIHSLTSYSISQGIFSTSLSEQNITSKSSTDKFSTATSMSNNITQSSIIISQFSTNNENYTTTSMHTSSDKISTETLNNSISTTTSILFSNSSTILKNNTTIISSDKDTHYHPVNPTIVCSTNKTEIICASITQPSISNSNNHWSSSVLKFNSTTVRSTLPSSAGSNETSINVPFSSSTESNTSTSSTSTSNSKMVRSTLPSSAGSNETSISVPFSSSTESNTSTSSTSTSNSKMVRSTLPSSAGSNETSINVPFSSSTESNTSTSSTSTSNSKTVRSTPFSSAGIIMTSLSQRNNKSASSYASSNSKCYNTADSCRKVHSTPSYLLTSSYTSEGVDYDCSLVSTKLKINDTNCVNNKHTTKSCLKTSVTTTIPTLEIKTARKSSSNTIGLHSYPTSSPNKSISSAPIIGYISSFKTIKTASPSYQTSDLTTITTITSLNNPGSTAVENTHESNDKSRKTSSNDISSKHSVIKETKDAVESSNKSHQTNTLKCSSIIIASSSHNSYESLGGTTLTLTLSKVYSPQNNDTLPFLEISEVNPSRTVLPESSKMMQYLTSTEERNKTARNTIATNIVSISTFHFEGEGNAIRMGYTQLLLMLIGIIVMNIGT
# How the values were obtained:
# Test in all cases: glycan array binding signal (z-score within array); higher = stronger binding
# Details in all cases: glycan notation: IUPAC condensed, linker removed; mutation: Y228W
# [1] = target: Fuc(a1-2)Gal(b1-3)GlcNAc(b1-3)[Neu5Ac(a2-6)Gal(b1-4)GlcNAc(b1-6)]Gal(b1-4)Glc
# In short: (§1)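 Glycan array data were curated from 3228 arrays in the Consortium for Functional Glycomics database and kept only where the protein sequence was available. Glycan names were converted to IUPAC-condensed notation, and columns mapping to the same glycan were averaged. The binding signal is a within-array Z-score, averaged across arrays of the same protein sequence at different concentrations or buffers and across linkers. Negative Z-scores can be read as non-binding.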
# Fuc(a1-2)Gal(b1-4)Glc = target: Fuc(a1-2)Gal(b1-4)Glc
# In short: as §1
# [2] = target: Fuc(a1-2)Gal(b1-4)GlcNAc(b1-3)Gal(b1-4)GlcNAc(b1-2)Man(a1-3)[Fuc(a1-2)Gal(b1-4)GlcNAc(b1-3)Gal(b1-4)GlcNAc(b1-2)Man(a1-6)]Man(b1-4)GlcNAc(b1-4)GlcNAc
# In short: as §1
# [3] = target: Fuc(a1-2)Gal(b1-4)GlcNAc(b1-3)[Fuc(a1-3)[Gal(b1-4)]GlcNAc(b1-6)]Gal(b1-4)Glc
# In short: as §1
# [4] = target: Fuc(a1-2)Gal(b1-4)GlcNAc(b1-6)GalNAc
# In short: as §1
# [5] = target: Fuc(a1-2)Gal(b1-4)[Fuc(a1-3)]GlcNAc(b1-3)GalNAc
# In short: as §1
# [6] = target: Fuc(a1-2)[Gal(a1-3)]Gal(b1-3)GlcNAc(b1-3)GalNAc
# In short: as §1
# [7] = target: Fuc(a1-2)[Gal(a1-3)]Gal(b1-4)GlcNAc(b1-2)Man
# In short: as §1
# [8] = target: Fuc(a1-2)[Gal(a1-3)]Gal(b1-4)[Fuc(a1-3)]GlcNAc
# In short: as §1
# [9] = target: Fuc(a1-2)[GalNAc(a1-3)]Gal(b1-4)[Fuc(a1-3)]GlcNAc
# In short: as §1
# [10] = target: Fuc(a1-2)[GalNAc(a1-3)]Gal(b1-4)[Fuc(a1-3)]GlcNAc(b1-3)GalNAc
# In short: as §1
# [11] = target: Fuc(a1-3)[Gal(b1-4)]GlcNAc(b1-2)Man(a1-3)[Fuc(a1-3)[Gal(b1-4)]GlcNAc(b1-2)Man(a1-6)]Man(b1-4)GlcNAc(b1-4)[Fuc(a1-6)]GlcNAc
# In short: as §1
# [12] = target: Fuc(a1-3)[Gal(b1-4)]GlcNAc(b1-3)Gal(b1-4)[Fuc(a1-3)]GlcNAc(b1-3)Gal(b1-4)[Fuc(a1-3)]GlcNAc
# In short: as §1
# [13] = target: Fuc(a1-3)[Gal3S(b1-4)]GlcNAc6S
# In short: as §1
# [14] = target: Gal(a1-3)Gal(b1-4)GlcNAc(b1-6)GalNAc
# In short: as §1
# [15] = target: Gal(a1-3)[Gal(a1-4)]Gal(b1-4)GlcNAc
# In short: as §1
# Gal(a1-4)Gal(b1-4)GlcNAc = target: Gal(a1-4)Gal(b1-4)GlcNAc
# In short: as §1
# Gal(b1-3)Gal(b1-4)GlcNAc = target: Gal(b1-3)Gal(b1-4)GlcNAc
# In short: as §1
# Gal(b1-3)GalNAc = target: Gal(b1-3)GalNAc
# In short: as §1
# Gal(b1-3)GalNAc(b1-3)Gal = target: Gal(b1-3)GalNAc(b1-3)Gal
# In short: as §1
# [16] = target: Gal(b1-3)GalNAc(b1-4)Gal(b1-4)Glc
# In short: as §1
# [17] = target: Gal(b1-3)GalNAc(b1-4)[Neu5Ac(a2-3)]Gal(b1-4)Glc
# In short: as §1
# Gal(b1-3)GlcNAc = target: Gal(b1-3)GlcNAc
# In short: as §1
# Gal(b1-3)GlcNAc(b1-2)Man = target: Gal(b1-3)GlcNAc(b1-2)Man
# In short: as §1
# [18] = target: Gal(b1-3)GlcNAc(b1-3)Gal(b1-4)GlcNAc
# In short: as §1
# [19] = target: Gal(b1-3)GlcNAc(b1-3)Gal(b1-4)GlcNAc(b1-2)Man(a1-3)[Gal(b1-3)GlcNAc(b1-3)Gal(b1-4)GlcNAc(b1-2)Man(a1-6)]Man(b1-4)GlcNAc(b1-4)GlcNAc
# In short: as §1
# [20] = target: Gal(b1-4)GlcNAc(a1-6)Gal(b1-4)GlcNAc
# In short: as §1
# [21] = target: Gal(b1-4)GlcNAc(b1-2)Man(a1-3)[Gal(b1-4)GlcNAc(b1-2)Man(a1-6)]Man(b1-4)GlcNAc(b1-4)[Fuc(a1-6)]GlcNAc
# In short: as §1
# [22] = target: Gal(b1-4)GlcNAc(b1-2)[Gal(b1-4)GlcNAc(b1-6)]Man(a1-6)[GlcNAc(b1-4)][Gal(b1-4)GlcNAc(b1-2)Man(a1-3)]Man(b1-4)GlcNAc(b1-4)GlcNAc
# In short: as §1
binder,measurement,setting,value
B1,glycan array binding signal (z-score),[1],-0.437
same,glycan array binding signal (z-score),Fuc(a1-2)Gal(b1-4)Glc,-0.146
same,glycan array binding signal (z-score),[2],0.051
same,glycan array binding signal (z-score),[3],-0.169
same,glycan array binding signal (z-score),[4],0.006
same,glycan array binding signal (z-score),[5],-0.204
same,glycan array binding signal (z-score),[6],-0.019
same,glycan array binding signal (z-score),[7],-0.304
same,glycan array binding signal (z-score),[8],-0.288
same,glycan array binding signal (z-score),[9],-0.138
same,glycan array binding signal (z-score),[10],-0.1
same,glycan array binding signal (z-score),[11],0.029
same,glycan array binding signal (z-score),[12],-0.169
same,glycan array binding signal (z-score),[13],0.109
same,glycan array binding signal (z-score),[14],-0.035
same,glycan array binding signal (z-score),[15],-0.336
same,glycan array binding signal (z-score),Gal(a1-4)Gal(b1-4)GlcNAc,-0.087
same,glycan array binding signal (z-score),Gal(b1-3)Gal(b1-4)GlcNAc,7.29
same,glycan array binding signal (z-score),Gal(b1-3)GalNAc,2.78
same,glycan array binding signal (z-score),Gal(b1-3)GalNAc(b1-3)Gal,2.53
same,glycan array binding signal (z-score),[16],15
same,glycan array binding signal (z-score),[17],4.99
same,glycan array binding signal (z-score),Gal(b1-3)GlcNAc,-0.24
same,glycan array binding signal (z-score),Gal(b1-3)GlcNAc(b1-2)Man,-0.27
same,glycan array binding signal (z-score),[18],-0.333
same,glycan array binding signal (z-score),[19],-0.274
same,glycan array binding signal (z-score),[20],3.19
same,glycan array binding signal (z-score),[21],0.093
same,glycan array binding signal (z-score),[22],-0.205
